# According to the supplement of paper PMC6555819:
# Columns and labels:
# Assay in all cases: PBM binding z-score (relative to random genomic background probes); higher = stronger binding; sequences stand for … in GC…GCGATTGACAGCGTAGAATGAAGG
# [1] = system: RARb homodimer (NR concentration 270 nM)
# Procedure, shortened: (§1)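 Regression normalization was applied to scanned fluorescence from custom Agilent 4×180K protein-binding microarrays. Before scanning, arrays were incubated 1 h with ligand-free nuclear receptor dimers, and binding was detected with antibodies against each partner (one per run). Binding z-scores use the random background probes as reference.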
# [2] = system: RARg:RXRa (NR concentration 270 nM, RXRa partner concentration 90 nM)
# Procedure, shortened: as §1
# [3] = system: RARg homodimer (NR concentration 270 nM)
# Procedure, shortened: as §1
# [4] = system: RXRa DBDmut IVT, anti-RXR (DBD mutation: RXRa K156A/R161A, NR concentration 90 nM)
# Procedure, shortened: as §1
# [5] = system: RXRa homodimer (NR concentration 180 nM)
# Procedure, shortened: as §1
# [6] = system: THRa:RXRa (NR concentration 90 nM, RXRa partner concentration 90 nM)
# Procedure, shortened: as §1
# [7] = system: THRa homodimer (NR concentration 90 nM)
# Procedure, shortened: as §1
# [8] = system: VDR homodimer (NR concentration 270 nM)
# Procedure, shortened: as §1
Sequence,PBM binding z-score [1],PBM binding z-score [2],PBM binding z-score [3],PBM binding z-score [4],PBM binding z-score [5],PBM binding z-score [6],PBM binding z-score [7],PBM binding z-score [8]
ATCTCTAGGTAAAGATAGTTCAGTGCATGCAAAT,1.11,0.406,0.733,-0.0342,0.191,0.926,0.229,1.15
TCTAGCAGGCGAGAGGGTCACTCAAGAGGTACGG,2.17,2.04,1.83,-0.024,2.15,1.52,-0.333,0.103
GCTCAGAGGACAAGGTCAGAGCTTTGTCCGTAGA,3.68,3.51,4.41,1.18,2.64,3.08,1.34,0.78
ATATGTAGGCTAGCTGGGGTCATTCAGACTAGGC,3.02,3.59,1.99,1.43,4.96,4.2,2.76,3.63
CGTCAAAGTTCAACTAAGGTAACGTCAAGCACGC,4.4,5.96,6.81,4.8,4.81,5.05,1.86,3.9
TCGAGTAGGATAGTCGGGGCATTCAGCCAACATA,-0.402,-0.475,-0.579,0.18,-0.289,0.0302,-0.471,-0.497
CCTCGGAGTACAGAAGGTCAGAGCTGTCCGCTTT,3.15,2.77,2.95,0.9,2.37,2.3,0.111,0.59
ATCTCTAGGTCACCAAGTTCAGTGAATGCCGAAC,4.45,5.35,6.25,2.74,4.73,3.89,3.22,6.15
TCATATAGGTAAACAGATGAAAGTCCGTAAGTTA,0.099,0.636,0.431,1.38,0.703,0.419,-0.0722,0.455
ACTAGTTGGTCGGCTGAGGTCACACACAATTCGG,4.05,3.76,3.25,1.12,4.19,4.77,5.24,3.84
TCTTGTAGATCAATCGAGGTTAAGAAAGTGCGCT,0.899,0.6,0.164,0.612,1.01,3.5,0.268,0.299
ATATGTAGGTTAAGGGTCATTCCGGTTGGTTCGC,3.85,4.63,3.26,2.44,5.95,3.49,1.62,4.26
AGAACGAGGGCACGCTGGGTTGATAGCAGAGTAG,1.28,2.01,2.36,1.87,1.56,2.5,0.224,2.08
TCTCGGAGGACACGAAAGGTCAGAGGTCGACATC,5.07,5.51,5.38,1.21,6.06,3.99,1.69,2.12
ACTATTAGTAGAGACGAGGGCAACCGATAGGTTG,0.968,0.616,0.804,0.392,0.661,0.934,0.11,0.675
TCTTGTAGATCAGCAAGTTAAGAAAGCTGGCCAA,-0.5,-0.41,-0.827,0.54,-0.136,-0.47,-1.04,-0.456
GATACAGGGTCAGCTAGATGCCAGAGTATGGAAA,2.84,4.95,4.12,1.23,4.38,2.87,0.0826,0.494
TCTGCCAGGTCAGTTGGTCAGCTAACGAGCTGCC,2.77,2.86,3.55,0.569,1.12,2.11,0.521,-0.514
CGTCCAAGGTCAGAGAGTTCAGTGAATGCCGAGT,4.39,5.25,6.4,3.78,4.59,3.62,2,7.94
TCTGCTAGGTGAGTTGGTCAGCTAACGAGCTGCC,-0.359,-0.346,-0.369,-0.485,-0.331,-0.346,-0.955,-0.985
TGAATGAGGTTATAAGATCAAGGAACGTTGCAAA,0.308,1.58,0.824,0.325,2.15,1.84,0.279,0.367
ACTATTAGTTGAGACGAGGGCAACCCATAGGTTG,1.45,0.739,0.903,0.366,0.748,2.42,0.54,0.783
AGATGTAGGTTATCGGGTCATTCAGTTTGCGCAT,3.17,3.19,2.6,1.75,3.47,3.46,2.87,3.92
CCTACTGGACCAAAAAGGTCATTGATGCCGATAA,4.26,4.54,4.04,1.08,5.04,3.33,1.43,3.2
GCTTACGGGTCAAAGGCTATAGCATGAATAGAAT,2.54,4.79,4.31,1.73,6.17,2.45,-0.68,0.708
TATAGTTGGTCACGGAGGTCACACACGACGGGTA,4.58,4.81,4.72,-0.131,5.16,3.9,2.69,2.85
ATATCTAGGTTATCGGGTCATTCAGTTTGCGCAT,3.52,3.54,2.81,1.81,3.51,3.67,3.5,4.19
ACTAGCAGGCCAAGGGTCGCTCAAGATTAGTCCG,0.923,1.12,0.872,-0.27,1.13,0.795,-0.633,-0.246
